D1 potentiator = Potentiators of Human D1 Dopamine Receptor: qHTS; HEK293 TREx D1 cells, calcium flux, dopamine EC20 potentiation; D(1A) dopamine receptor (Homo sapiens), P21728; potentiation, % at 10 µM; 360,000 tested, 0.036% active; AID 504651, 2011; in the data active means potentiation above about 30%
Target sequence (P21728 whole entry, looked up): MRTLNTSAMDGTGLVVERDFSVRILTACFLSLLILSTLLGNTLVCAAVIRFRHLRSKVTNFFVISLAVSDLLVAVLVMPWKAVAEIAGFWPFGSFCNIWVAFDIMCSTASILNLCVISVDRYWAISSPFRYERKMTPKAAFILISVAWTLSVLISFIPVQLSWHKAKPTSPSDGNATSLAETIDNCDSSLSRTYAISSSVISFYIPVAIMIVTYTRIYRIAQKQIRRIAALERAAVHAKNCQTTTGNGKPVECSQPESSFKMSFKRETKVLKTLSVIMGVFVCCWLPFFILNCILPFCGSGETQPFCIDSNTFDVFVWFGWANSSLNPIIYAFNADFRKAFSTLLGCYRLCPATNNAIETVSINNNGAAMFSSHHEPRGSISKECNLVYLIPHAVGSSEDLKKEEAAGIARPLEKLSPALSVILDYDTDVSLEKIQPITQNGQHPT
D3 ag = qHTS of D3 Dopamine Receptor Agonist: qHTS; D(3) dopamine receptor (Homo sapiens), P35462; D3R DiscoveRx beta-arrestin cells, luminescence, 90 min; max activation, %; 410,000 tested, 0.58% active; AID 652048, 2013; in the data active means max activation above about 30%
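Agonist-mode cell screen: cells plated at 1500/well and incubated overnight at 37 °C, then exposed to library compounds for 90 min at 37 °C. Detection reagent was added for 30–60 min at room temperature, and luminescence was read.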
D1 antag = Antagonist of Human D 1 Dopamine Receptor: qHTS; HEK293 TREx D1 cells, calcium flux, dopamine EC80; stronger effect = lower value; AID 504652, 2011; 360,000 tested, 3.2% active; D(1A) dopamine receptor (Homo sapiens), P21728; activity change, negative = inhibition, % at 10 µM; in the data active means activity change below about -30%
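Calcium flux readout: force-coupled, inducible Hek293 Trex D1 line, cells induced overnight at 30 C with tetracycline, dye-loaded 30–90 min at RT. Antagonism scored against EC80 dopamine challenge given 180 s after compound.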
D1 ag = Allosteric Agonists of the Human D1 Dopamine Receptor: qHTS | HEK293 T-REx D1 cells, calcium flux, agonist mode | activation, % at 2 µM | 360,000 tested, 1% active; in the data active means activation above about 30%
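Inducible HEK293 T-REx D1 cells, force-coupled to calcium signalling, were plated at 4000 cells/well with tetracycline and held overnight at 30 C. After no-wash calcium dye loading, compound-evoked calcium rise over 180 s flagged agonists.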
D3 antag = qHTS of D3 Dopamine Receptor Antagonist: qHTS; D(3) dopamine receptor (Homo sapiens), P35462; D3R cells, DiscoveRx beta-arrestin luminescence, antagonist mode; stronger effect = lower value; max response, negative = inhibition, %; 360,000 tested, 2.5% active; in the data active means max response below about -50%; inconclusive means no clear call, values can overlap the other calls
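Cells plated overnight at 1500 cells/well, then exposed to library compounds with dopamine controls for 90 minutes at 37 degrees C. DiscoveRx reagent added for 30–60 minutes at room temperature; luminescence read, quantitative HTS format.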
Numbers stand for hits; . = inactive; ? = inconclusive; / = no result shown; ! = not active in a repeat. An excerpt weighted towards active compounds, which were near 6% of everything screened.

SMILES | D1 potentiator | D3 ag | D1 antag | D1 ag | D3 antag
CCOC(=O)C(=O)Nc1ccccc1C(=O)NC(C)C | . | 38 | . | . | .
COc1cc(C2C(C#N)=C(N)OC3=C2C(=O)CC(C)(C)C3)cc([N+](=O)[O-])c1O (centres undefined) | . | . | . | . | ?
COc1ccc(NC(=O)c2ccc(COc3ccccc3)o2)c(OC)c1 | . | . | -31 | . | .
CCCCOc1ccc(-c2cc(C(F)(F)F)c(C#N)c(SCC(=O)O)n2)cc1 | . | . | . | 68 | .
Nc1nc(N)c2cc(Sc3ccc4ccccc4c3)ccc2n1 | . | . | . | 33 | .
COc1ccc(CC2(CO)CCN(Cc3cnn(-c4ccccc4)c3)CC2)cc1 | . | . | . | . | ?
CC(C)CCn1c(=O)c2sccc2n2c(CCCC(=O)N3CCC(N4CCCCC4)CC3)nnc12 | . | . | -45 | . | .
CC1(C)C2CCC1(C)C(SC(=N)N)C2 (centres undefined) | / | . | / | / | .
Cc1ccc2nc(/C(C#N)=C\c3cc(C)n(-c4cccc([N+](=O)[O-])c4)c3C)[nH]c2c1 | . | . | . | . | -53
CCOC(=O)C1(Cc2ccccc2)CCCCCC1=O (centres undefined) | / | . | / | / | .
CCOc1ccc(N2C(=O)C(C)CNC2=S)cc1 (centres undefined) | / | . | / | / | .
O=C(NCC1CCCO1)/C(=C/c1ccccc1F)NC(=O)c1ccccc1 (centres undefined) | . | . | . | . | .
O=C(Nc1sc2c(c1C(=O)O)CCC2)c1ccccc1 | . | . | . | . | -52
COc1ccc(C(C)NC(=S)NCc2ccc(F)cc2)cc1 (centres undefined) | . | . | . | . | .
CCc1nc2ccc(C(=O)NC3CCN(Cc4ccccc4)CC3)cn2c1N(C)Cc1ccc(N(C)C)cc1 | / | . | / | / | -62.9
COCCNC(=O)CCCN1C(=O)CCn2nc(-c3cccn3C)cc21 | . | . | . | . | /
Cc1ccc(C(NC(=O)N2CCOCC2)=C(Cl)Cl)cc1F | . | . | -37.3 | . | .
C[C@@H]1CN([C@H](C)CO)C(=O)c2cc(Br)cnc2O[C@@H]1CN(C)C(=O)c1cccc(F)c1 | / | . | / | / | .
CNC(=O)N(O)C1N(/N=C/c2ccc(N(C)C)cc2)C(=S)SC1(C)C (centres undefined) | . | . | . | . | .
CN(CCCNC(=O)CCC(=O)N1CCOc2ccc(Cl)cc21)Cc1ccccc1 | . | . | -30.9 | . | ?
COc1ccc(CNC(=O)c2ccc(N(C)S(=O)(=O)c3ccc(C)cc3)cc2)cc1 | . | . | . | . | .
CCC(C)Cn1c(/C=C/c2ccccc2)nc2ccccc21 (centres undefined) | . | . | . | . | /
Cn1nnnc1NN=Cc1ccccc1 | / | . | / | / | .
CCN(CC)CCNC(=O)c1cc2c(s1)-c1ccccc1SC2 | . | . | . | . | ?
COC(=O)c1ccc(Cn2nnc3sc4c(c3c2=O)CCC(C)C4)cc1 (centres undefined) | . | . | . | . | /
SMILES | D1 potentiator | D3 ag | D1 antag | D1 ag | D3 antag
COc1ccc(-c2nn3c(-c4ccccc4)nnc3s2)cc1 | . | . | -30.6 | . | .
CCCC(c1nnnn1CCOC)N1CCN(Cc2ccccc2)CC1 (centres undefined) | . | . | . | . | ?
Cc1ccc(C(=O)N2CCN(Cc3ccc4c(c3)OCO4)CC2)cc1C | . | . | . | . | -62
CCOc1c(CC2C(=O)Nc3ccc(Br)cc32)cccc1OC (centres undefined) | . | . | -41.0 | 68.7 | /
CC(=O)Nc1ccc(CN2CCCC(C(=O)c3cccc(C(F)(F)F)c3)C2)cc1 (centres undefined) | . | . | . | . | ?
NC(=O)CSc1nnc(NC(=O)C23CC4CC(CC(C4)C2)C3)s1 | . | 40.4 | . | . | .
COc1ccc(NC(=O)COC(=O)c2cc(Cl)ccc2O)cc1S(=O)(=O)N1CCCCC1 | . | . | . | . | .
O=C(NCCN1CCC(n2c(=O)[nH]c3ccccc32)CC1)c1c(F)cccc1F | / | . | / | / | -92
CCC(CO)Oc1cc(NCc2ccccc2)c2ncn(C(C)C)c2c1 (centres undefined) | / | 37.0 | / | / | .
O=C(c1ccccc1)c1coc2ccc(O)c(Cl)c12 | . | . | . | 111 | -52
COCc1cc(C)n(CC(=O)Nc2ccc(N3CCOCC3)cc2)c(=O)c1C#N | . | . | . | . | .
Cc1ccc(NC(=O)c2ccc(-n3cccn3)c([N+](=O)[O-])c2)cc1 | . | . | . | . | -53
CCN(CC)CCNC(=O)c1ccc(NC(=O)c2ccc(S(=O)(=O)N3CCCCCC3)cc2)cc1 | . | . | -57 | . | .
COc1ccc(NC(=O)c2cccc([N+](=O)[O-])c2)cc1 | . | . | . | . | .
COc1ccc(CCNc2ncnc3c2cnn3-c2cccc(Cl)c2)cc1 | . | . | . | . | /
O=C(C1CCC(CNS(=O)(=O)c2cccs2)CC1)N1CCN(c2ccc(Cl)cc2)CC1 (centres undefined) | . | 41! | . | . | .
CCOC(=O)C1=CN(Cc2cccc(F)c2)S(=O)(=O)N(C)C1c1ccccc1 (centres undefined) | / | . | / | / | ?
COc1cc(O)oc1C=Nc1ccc(Cl)cc1 | . | . | . | . | .
Cc1ccc(C(C(=O)NC(C)(C)C)N(CC2CCCO2)C(=O)CCC(=O)Nc2ccccn2)cc1 (centres undefined) | . | 48.0 | . | . | .
COC(=O)c1ccc(CN2C(=O)NC3(CCC(C)CC3)C2=O)o1 (centres undefined) | . | . | . | . | -64.6
CCOc1ccc(-n2c(=O)c3c(C)c(C)sc3n(Cc3ccccc3C)c2=O)cc1 | . | . | -73.4 | . | /
CN1CCN(C(=S)SCC(=O)N2CCCc3ccccc32)CC1 | . | . | . | . | -60.5
CCCCC#Cc1cncc(C(=O)NN)c1 | . | . | -54 | . | .
COc1ccccc1-c1nnc(SCC(=O)NC2CC2)n1C | / | . | -59 | . | .
Cn1c(=O)c2cc(S(=O)(=O)NC(Cc3ccccc3)C(=O)NCc3ccco3)ccc2n(C)c1=O (centres undefined) | . | . | . | . | .
CCOC(=O)c1[nH]c(C)c(C(=O)NCc2ccco2)c1C | . | . | . | . | .
CC(=O)c1cc(F)c(N2CCN(C(=O)Cc3ccccc3)CC2)cc1C | . | . | . | . | .
O=C(O)CCN1C(=O)C2C3c4ccccc4C(c4ccccc43)[C@@H]2C1=O (some centres undefined) | . | . | -31 | . | .
Cc1nnc2c(N3CCN(CCO)CC3)nc3ccccc3n12 | . | . | . | . | .

Screening data: PubChem BioAssay, National Center for Advancing Translational Sciences (NCATS)
